Assay results as given in ChEMBL document CHEMBL4513135, “CO-ADD screening of IQOG CSIS (Spain) compounds”.
“And” between values parts separate entries of the source, which are not always exact repeats. Equal values may be shown once. Entries with a potency or affinity are not part of this list.

How the values were obtained:
Staphylococcus aureus = details: Concentration 32 ug.mL-1, ASSAY_TEST Inhibition of Bacterial Growth, detection method Absorption (OD600), MEDIA CAMHB, plate type 384well, NBS, CORNING #3640, time 18 hr
Escherichia coli = details: Concentration 32 ug.mL-1, ASSAY_TEST Inhibition of Bacterial Growth, detection method Absorption (OD600), MEDIA CAMHB, plate type 384well, NBS, CORNING #3640, time 18 hr

| Compound | Inhibition (Staphylococcus aureus; 32 ug/mL) | Inhibition (Escherichia coli; 32 ug/mL) | Inhibition (Staphylococcus aureus) | Inhibition (Escherichia coli) |
| --- | --- | --- | --- | --- |
| N#Cc1cc(C#N)c(NC2CCN(Cc3ccccc3)CC2)nc1N | 23.9% and 14.84% | -6.37% and -14.46% | – | – |
| Nc1c2c(nc3c1C(c1ccccc1)c1ccc4ccccc4c1O3)CCCC2 (stereo unspecified) | – | – | 23.6% | -5.04% |
| Cc1ccc(/C=C(\C#N)C(=O)c2ccccc2)cc1 | – | – | 25.42% | 15.2% |
| CC1Cc2c(Cl)nc3nc4c(c(N)c3c2NC1=O)CCCC4 (stereo unspecified) | – | – | 46.7% | -7.98% |
| Cn1c(CNNC(=O)c2ccco2)cc2ccccc21 | – | – | 1.86% | 21.64% |
| C#CCN1CCc2nc3nc(N(C)C)c(C#N)cc3c(N)c2C1 | – | – | 32.37% | -3.45% |
| O=c1oc2cc(O)ccc2cc1-c1ccccc1 | – | – | 10.2% | 2.31% |
| N#Cc1ccc(Br)cc1N | – | – | 4.6% | 16.76% |
| C#CCN(C)c1nc(OC)c(C#N)cc1C#N | – | – | 10.54% | -19.1% |
| N#Cc1cc(C#N)c(NCCO)nc1N | – | – | 40.77% | -7.55% |
| N#Cc1c(N)nc(N)c(C#N)c1-c1ccccc1 | – | – | 24.97% | -10.66% |
| Cn1c(C(=O)O)cc2cc(OCCCC3CCN(Cc4ccccc4)CC3)ccc21 | – | – | 27.49% | -8.76% |
| Nc1c2c(nc3c1C(c1ccc(O)cc1)c1c(ccc4ccccc14)O3)CCCC2 (stereo unspecified) | – | – | 9.54% | 9.35% |
| CN(Cc1cn(Cc2ccccc2)nn1)Cc1cc2cc(OCCCC3CCN(Cc4ccccc4)CC3)ccc2n1C | – | – | 10.05% | -17.67% |
| O=Cc1ccc(OCCO[N+](=O)[O-])cc1 | – | – | 6.78% | 18.31% |
| Cn1ccnc1C1c2ccc3cccnc3c2Oc2nc3c(c(N)c21)CCC3 (stereo unspecified) | – | – | 14.96% | -15.51% |
| CCOC(=O)c1c(C)nc2nc3c(c(N)c2c1-c1ccc(Cl)cc1)CCCCC3 | – | – | 2.05% | -16.85% |
| Cc1[nH]nc2c1C(c1ccc(O)c(O)c1)C(C#N)=C(N)O2 (stereo unspecified) | – | – | 9.09% | 8.02% |
| CC/C(C)=N/NC(=O)Cc1c[nH]c2ccccc12 | – | – | -7.02% | -3.01% |

| Compound | Inhibition (Staphylococcus aureus; 32 ug/mL) | Inhibition (Escherichia coli; 32 ug/mL) | Inhibition (Staphylococcus aureus) | Inhibition (Escherichia coli) |
| --- | --- | --- | --- | --- |
| Cn1ccnc1C1c2c(nc3c(c2N)CCC3)Oc2ccc3ccccc3c21 (stereo unspecified) | – | – | 25.1% | -9.44% |
| COc1ccc(C2C(C#N)=C(N)Oc3c2ccc2ccccc32)cc1 (stereo unspecified) | – | – | 21.39% | -6.99% |
| Cl.Nc1c2c(nc3c1C(c1c(Cl)cccc1Cl)c1ccc4ccccc4c1O3)CCCC2 (stereo unspecified) | – | – | -3.18% | -2.79% |
| Cc1ccc2[nH]c(=O)c(C=O)cc2c1 | – | – | 3.11% | -7.4% |
| O=C(O)C(=Cc1ccccc1)NC(=O)c1ccccc1 | – | – | 14.72% | 9.37% |
| COc1ccc(C2C(C#N)=C(N)Oc3ccc4ccccc4c32)cc1 (stereo unspecified) | – | – | 37.68% | -4.54% |
| COc1ccc(C2C(C#N)=C(Cl)Oc3c2ccc2ccccc32)cc1OC (stereo unspecified) | – | – | -3.84% | -30% |
| CC#CCN(C)Cc1cc2cc(OCc3ccccc3)ccc2n1C.O=C(O)C(=O)O | – | – | 7.01% | 5.45% |
| COC(=O)C(C#N)=Cc1ccccc1 | – | – | 23.27% | 9.25% |
| Cc1ccc(C2c3ccc4ccccc4c3Oc3nc4c(c(N)c32)CCCC4)cc1 (stereo unspecified) | – | – | -4.73% | -12.25% |
| CCOC(=O)c1c(C)nc(/N=N/c2nc(C)c(C(=O)OCC)c(-c3ccccc3)c2C#N)c(C#N)c1-c1ccccc1 | – | – | 11.27% | 6.76% |
| C#CCNc1[nH]c2ccc(O)cc2c1C#N | – | – | 30.3% | -3.92% |
| CCOC(=O)C1=C(C)OC(N)=C(C#N)C1c1ccccc1 (stereo unspecified) | – | – | 25.42% | -7.58% |
| O=C(Cc1c[nH]c2ccccc12)NNCCc1ccccc1 | – | – | 4.22% | 5.19% |
| CCOC(=O)C1=C(C)NC(N)=C(C#N)C1c1ccc(OC)cc1 (stereo unspecified) | – | – | 20.75% | -7.34% |
| N#Cc1cc(C#N)c(N2CCCC2)nc1N | – | – | 51.19% | -9.12% |
| CCOC(=O)c1c(C)nc2nc3c(c(N)c2c1-c1ccc(OC)cc1)CCCCCC3 | – | – | 3.19% | -20.4% |
| Cn1cc(/C=C2\NC(=S)NC2=O)c2ccccc21 | – | – | 2.93% | 3.35% |
| Br.C#CCNCc1ccccc1 | – | – | 25.93% | 20.8% |
